Laboratory results as given in the supplement of paper PMC3334620.
The full ranking holds about 33,000 sequences; the median of “E-score (-0.5 to 0.5)” is about -0.053, and the highest 2% start at about 0.37. For the sample, the highest values were picked, then their nearest neighbours and some sequences at random.

The sequences below were run against Hap1 (UniProt P0CE41) (assay: PBM E-score (8-mer binding enrichment) (E-score (-0.5 to 0.5)); higher = stronger / more preferred TF binding). Conditions: protein concentration: 200 nM; construct: GST-DNA-binding domain.
Method in brief: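 Bound GST-tagged yeast transcription factors, applied at about 100-200 nM to double-stranded universal all-10-mer Agilent arrays, were detected with fluorescent anti-GST. Scans were normalised with masliner. A modified Wilcoxon-Mann-Whitney statistic, the E-score, was assigned to each ungapped eight-base word pooled with its reverse complement by the Universal PBM Analysis Suite.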

Chain of UniProt P0CE41 (P0CE41 whole entry, the tested form may be a part): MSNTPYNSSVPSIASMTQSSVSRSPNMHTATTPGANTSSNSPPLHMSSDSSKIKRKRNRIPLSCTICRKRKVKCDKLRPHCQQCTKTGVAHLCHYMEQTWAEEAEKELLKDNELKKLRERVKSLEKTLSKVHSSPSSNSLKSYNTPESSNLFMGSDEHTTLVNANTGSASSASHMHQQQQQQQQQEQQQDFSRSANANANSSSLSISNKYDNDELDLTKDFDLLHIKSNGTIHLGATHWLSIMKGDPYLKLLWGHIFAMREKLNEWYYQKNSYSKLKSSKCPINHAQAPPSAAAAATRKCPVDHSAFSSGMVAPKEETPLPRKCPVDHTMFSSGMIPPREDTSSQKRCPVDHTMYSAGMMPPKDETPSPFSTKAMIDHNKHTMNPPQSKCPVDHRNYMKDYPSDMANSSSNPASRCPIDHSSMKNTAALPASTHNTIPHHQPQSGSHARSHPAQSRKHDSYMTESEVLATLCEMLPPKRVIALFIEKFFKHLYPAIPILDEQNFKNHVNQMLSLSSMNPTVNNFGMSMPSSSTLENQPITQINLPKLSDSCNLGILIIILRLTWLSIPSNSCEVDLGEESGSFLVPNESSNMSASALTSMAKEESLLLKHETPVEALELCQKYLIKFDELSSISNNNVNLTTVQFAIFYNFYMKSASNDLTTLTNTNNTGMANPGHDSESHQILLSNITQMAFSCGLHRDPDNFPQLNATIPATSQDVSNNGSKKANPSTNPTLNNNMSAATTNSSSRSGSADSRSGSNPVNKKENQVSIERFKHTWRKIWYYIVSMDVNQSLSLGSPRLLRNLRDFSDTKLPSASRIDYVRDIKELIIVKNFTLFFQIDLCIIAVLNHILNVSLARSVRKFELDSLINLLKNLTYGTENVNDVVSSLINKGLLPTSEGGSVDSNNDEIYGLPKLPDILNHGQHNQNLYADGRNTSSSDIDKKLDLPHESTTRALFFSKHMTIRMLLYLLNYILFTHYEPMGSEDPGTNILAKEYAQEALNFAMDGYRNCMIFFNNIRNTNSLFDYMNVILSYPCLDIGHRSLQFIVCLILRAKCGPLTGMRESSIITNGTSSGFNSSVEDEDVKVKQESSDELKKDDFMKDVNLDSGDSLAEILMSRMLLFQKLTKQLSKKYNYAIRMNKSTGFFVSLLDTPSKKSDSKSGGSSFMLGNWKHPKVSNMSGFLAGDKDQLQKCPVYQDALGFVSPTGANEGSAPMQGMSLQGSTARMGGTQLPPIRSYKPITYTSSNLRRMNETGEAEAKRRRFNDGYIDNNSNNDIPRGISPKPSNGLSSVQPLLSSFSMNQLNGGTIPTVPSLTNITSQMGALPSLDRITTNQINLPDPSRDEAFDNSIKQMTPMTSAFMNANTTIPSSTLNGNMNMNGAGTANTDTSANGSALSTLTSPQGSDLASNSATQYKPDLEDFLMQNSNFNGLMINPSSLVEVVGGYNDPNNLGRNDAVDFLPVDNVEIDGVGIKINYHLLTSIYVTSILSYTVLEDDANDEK

Row | Sequence | PBM E-score
1 | AGTTCCGC | 0.278
2 | TCCCCGAA | 0.335
3 | CCGATATA | 0.44
4 | AAGCCGGA | 0.413
5 | GAACACGA | -0.0354
6 | TACGGAAA | 0.316
7 | AGTTTTTA | -0.141
8 | ACTCATCG | -0.0326
9 | CTCCGCAC | 0.0685
10 | AAGCTCCG | 0.411
11 | AGGCTGTG | -0.019
12 | CGGGCGAA | 0.375
13 | ACCGGACT | 0.408
14 | TCCGGTAA | 0.442
15 | GAGCGTGA | -0.183
16 | CCGATAGC | 0.372
17 | GCTAGGGA | -0.228
18 | AAAGAAGA | -0.0993
19 | AAAAGGAA | 0.0913
20 | CCCCCAAG | -0.195
21 | AAAGCCTG | -0.184
22 | ACTCCGAT | 0.406
23 | CGGGATTA | 0.454
24 | ACGATAAG | 0.245
25 | AGCATCCG | 0.215
26 | AGATGGCT | -0.0974

Row | Sequence | PBM E-score
27 | CCGCCGGA | 0.402
28 | CCCCGAGC | 0.351
29 | GGTGTTAC | 0.0592
30 | AACTCCCG | 0.333
31 | ACTGAGCG | -0.284
32 | GTCATCAC | -0.249
33 | CACGTCGA | -0.183
34 | CCCAGGCG | -0.125
35 | CAGTGTTC | -0.0181
36 | TCGGCCAA | 0.256
37 | AGTCCGTC | 0.325
38 | CTTGCACA | -0.136
39 | CAATCCGC | 0.191
40 | TGAATTAA | -0.0149
41 | GTCAGCAA | -0.157
42 | ACGCCGCC | 0.256
43 | CGGAGGTA | 0.443
44 | CCGGGAGA | 0.29
45 | ATCCCCTG | -0.324
46 | GGTAAATA | 0.0374
47 | CTACGATA | -0.179
48 | GGCCGAAA | 0.405
49 | AAGGCCGC | 0.135
50 | CGGGCCGC | 0.263
51 | CGGACGTC | 0.258
52 | CGGCTGTC | 0.175

Row | Sequence | PBM E-score
53 | AGTCCGTA | 0.269
54 | CGCGTGGA | -0.079
55 | CGGTCCGA | 0.435
56 | CGGCCGAC | 0.415
57 | GGGCGATA | 0.179
58 | ACCCGAAA | 0.31
59 | AGTCGTAA | 0.00615
60 | AAGTCCGC | 0.427
61 | ATCCGTAC | 0.147
62 | CGGCCGGA | 0.436
63 | GTCCTTCA | -0.162
64 | ACGGTAAG | 0.067
65 | CCCGGAAG | 0.358
66 | AGACCTTA | -0.154
67 | CTAAATCA | -0.138
68 | ACGCCCGA | 0.371
69 | AGAGTAGA | 0.0496
70 | CCTCCGCG | 0.198
71 | ACGCACCG | 0.00605
72 | AGGACCGA | 0.311
73 | GCGCCGGA | 0.368
74 | ACGCAGAA | -0.0372
75 | AGAAGGAG | -0.248
76 | AACGACCC | 0.00262
77 | GATTCTAC | -0.0077
78 | ATTCCGAG | 0.397

Row | Sequence | PBM E-score
79 | ATTCCGGC | 0.37
80 | ATCTCGGC | 0.379
81 | ACCGGACC | 0.397
82 | GCATCGGA | 0.383
83 | AGGGAGAA | -0.0602
84 | CAGGAAGC | -0.0892
85 | AAGCCCGG | 0.407
86 | AGTATGTA | -0.162
87 | TATCCAGA | -0.0797
88 | ACTTCGGC | 0.377
89 | GCCGCACA | -0.0419
90 | ACTTATCG | 0.415
91 | TACCGATA | 0.378
92 | GAGACCGC | 0.0393
93 | CACCGGCA | 0.201
94 | AAAACAAA | 0.043
95 | ATCGGATC | 0.339
96 | AGCTCCCG | 0.0669
97 | CCGGCCGA | 0.453
98 | AGGCCGAG | 0.303
99 | AAAACGGG | 0.174
100 | CGCCGGGA | 0.317
101 | CCCGAGAA | 0.351
102 | AAGCCTAA | -0.0872
103 | CGGAGGAG | 0.284
104 | CATGGACA | -0.324

Row | Sequence | PBM E-score
105 | CGTCGGAA | 0.306
106 | AACGGAGA | 0.357
107 | ACAGACCT | -0.0718
108 | CCCGACCC | 0.167
109 | ACGGATAA | 0.282
110 | AAATCCCT | -0.166
111 | ACTCGCAA | -0.231
112 | CCACTGAG | -0.235
113 | ATTTCCAG | 0.129
114 | TATGGTCA | -0.303
115 | GCAAGCCA | -0.171
116 | GCCTGAAC | -0.0686
117 | AGTCCGGC | 0.389
118 | AGACCGGA | 0.334
119 | ACCCGGAG | 0.423
120 | CGGTCAAA | 0.269
121 | GCGAAAGC | 0.0298
122 | AGTTATGG | -0.0493
123 | ATTTTCGG | 0.396
124 | CCAAGCTA | -0.112
125 | ACCGGGCT | 0.334
126 | AACCAGCG | 0.0362
127 | CCTCCGAC | 0.28
128 | ATCCGCTA | 0.306
129 | AACTCGGA | 0.345
130 | AGGCGGTA | -0.131

Row | Sequence | PBM E-score
131 | AATTGGAC | 0.0155
132 | TCGAAAAA | 0.0162
133 | CAAGTCCG | 0.39
134 | TATTGCGA | 0.0517
135 | AGTCTTCC | -0.0885
136 | TCTCCGAA | 0.429
137 | ATCCGCCC | 0.243
138 | CAGCGGAA | 0.139
139 | GCGGGCCC | 0.216
140 | CCTTGGAG | -0.109
141 | ATCGCCGG | 0.445
142 | ACATCCGC | 0.347
143 | CCGGCCTA | 0.288
144 | ACGGACCA | 0.344
145 | CGTCCGGA | 0.443
146 | ACCATGAG | -0.129
147 | GTTCGGAA | 0.312
148 | GGAAATAA | 0.413
149 | CAAGAGAC | -0.289
150 | CCTGCCGA | 0.156
151 | ACAGCGCG | 0.0018
152 | TGCGAGAA | -0.143
153 | CCGGCCGC | 0.299
154 | AGCTTAGA | -0.00759
155 | TGGCCGAA | 0.261
156 | CGGCGCAC | 0.259

Row | Sequence | PBM E-score
157 | CCAGCACG | -0.13
158 | GCGGAGCA | 0.211
159 | CATAACCG | 0.133
160 | ACGTCGGA | 0.256
161 | CCCCGGGC | 0.36
162 | AAGTGTGC | -0.132
163 | AAAAGGTT | -0.211
164 | TATCCCGA | 0.221
165 | ATTCGGCG | 0.278
166 | ATATCCGG | 0.452
167 | CCACCGGA | 0.432
168 | CCGGACCC | 0.374
169 | GGCCGGGA | 0.336
170 | AGTTCCTG | -0.178
171 | ATCGGCGA | 0.357
172 | CGCTCGTA | 0.0559
173 | CGGAACTA | 0.436
174 | CAGTCCGA | 0.366
175 | GTACTGTA | -0.119
176 | GGGAGTAA | 0.147
